These results are taken from publication PMC5540273 (PLoS ONE, 2017).

Among the test systems are CAMKK1; CAMKK2; CASK; CDC2L2; CDK2; CDK3; CDK4-cyclinD1.
Common to all, as to conditions: concentration: 1 μM, replicates: in singlicate; n = 1
The subject of a further assay is T1, CDC2L1.
T1 construct: gene CDK11B

A further assay has as its system T2, CDC2L5.
T2 construct: gene CDK13

A further assay deals with T3, CDK11.
T3 construct: gene CDK19
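Further: KINOMEscan kinase panel screen.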

Consider `CN(C(=O)c1ccc(-c2cc(-c3c[nH]nc3-c3ccccn3)ccn2)cc1)C1CCOCC1` [GW810083], for which the “%Inh” value with CAMKK1 is 12%; with CAMKK2, 25%; with CASK, 0%; with CDC2L1, 0%; in the assay with CDC2L2 it was 0%; in the assay with CDC2L5, 11%. In addition, the “%Inh” value in the assay with CDK11 is 52%; in the assay on CDK2 it was 0%; in the assay on CDK3, 0%; in the assay on CDK4-cyclinD1 it was 31%.
Take `COCCNC(=O)c1ccc(-c2cc(C(=O)NC3CC3)cc(F)c2C)cc1` [GW868318]: the “%Inh” value is 3% in the assay with CAMKK1; 16% with CAMKK2; 16% with CASK; 3% with CDC2L1; 15% in the assay with CDC2L2; 33% with CDC2L5. Besides, the “%Inh” value in the assay with CDK11 came to 6%; in the assay on CDK2, 12%; with CDK3, 11%; in the assay on CDK4-cyclinD1 it was 24%.
With `CC(C)(C)n1cnc2c(N)ncnc21` [SKF-97359], the “%Inh” value in the assay with CAMKK1, in the assay with CAMKK2, in the assay with CASK, with CDC2L1, with CDC2L2 and with CDC2L5 was 0% throughout. For the same compound, the “%Inh” value with CDK11 is 0%; with CDK2, 0%; in the assay on CDK3, 0%; with CDK4-cyclinD1 it was 21%.
`c1ccc(-c2n[nH]cc2-c2ccnc3ccccc23)nc1` [GW271431]: the “%Inh” value with CAMKK1 stood at 17%; in the assay on CAMKK2, 30%; with CASK, 0%; in the assay with CDC2L1, 0%; in the assay with CDC2L2, 24%; in the assay on CDC2L5, 0%. For the same compound, the “%Inh” value is 34% in the assay on CDK11, 0% in the assay on CDK2, 0% in the assay on CDK3 and 0% with CDK4-cyclinD1.
